# High-throughput results deposited in PubChem BioAssay by National Center for Advancing Translational Sciences (NCATS).
# Vaccinia Venus = vaccinia inhibition (Venus reporter); Vaccinia virus Venus reporter expression, fluorescence; Potency, µM (doses to about 36.5 µM), for inactives: at the top dose activity change, negative = inhibition, most hits filed as inhibitors; 0.46% of 330,000 active; calls by dose curve; tested in A549 cells; also: nearly all actives have a fitted effect of over 30% in size
# HCV inh = blocks hepatitis C virus | Huh7.5.1 HCVcc-Cre infection, luciferase reporter, 44 h | Potency, µM (top dose mostly 41.8 µM), for inactives: at the top dose activity change, negative = inhibition, actives largely listed as inhibitors | 3.4% of 340,000 active | AID 651820; active = well fitted inhibition curve with a large enough effect; inconclusive = small, poorly fitted or top-dose-only effect, or another doubt; inactive = no such curve, though single readings can be large or run the other way
#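 1,000 cells/well; 4 h culture; + compound; + HCVcc-Cre (~0.5 moi); 44 h; luciferase substrate, RT 15 min; read 15 sec.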
# Vaccinia mCherry = vaccinia inhibition (mCherry reporter); Vaccinia virus mCherry reporter infection, fluorescence; Potency, µM (top dose mostly 36.5 µM), inactives show at the top dose activity change, negative = inhibition, actives largely listed as inhibitors; 0.63% of 310,000 active; calls by dose curve; tested in A549 cells; also: nearly all actives have a fitted effect of over 35% in size
# * = called active by the depositor; i = inactive; ? = inconclusive; . = no result given; [ ] = remark or other dose. Only some compounds are listed: those with a hit (about 3.3% of all), similar ones and a draw of the others. % is scaled to controls: 0 for no effect and ±100 for the full control effect; potency is read from the fitted curve at half-maximal effect.
SMILES,Vaccinia Venus,HCV inh,Vaccinia mCherry
C=CC(=O)Nc1cccc(N(C)c2ccnc(Nc3ccc(N4CCN(C)CC4)cc3)n2)c1,4.47µM*,?,?
COc1ccc(-c2c(C)nn3c(C)cc(C)nc23)cc1,-14.5%,11.2µM*,-15.6%
COc1ccc(Cl)cc1NC(=O)CN(C)C(=O)c1cc2c(F)cccc2s1,.,3.98µM*,.
CC(C)N(Cc1nc(-c2ccc(Cl)cc2)no1)C(=O)c1ccco1,2.3%,.,-10.5%
CCn1c(CNC(=O)c2ccccc2OC)nnc1SCC(=O)c1ccc(F)cc1,-1.0%,3.2%,1.0%
CCOc1ccc(-n2c(C)c(C(C)=O)c(C(C)=O)c2C)cc1,-27.0%,1.9%,.
COc1ccc(-n2c(CNC(=O)c3ccc(OC)cc3OC)nnc2SC)cc1,-1.2%,.,-7.0%
CC(C)C(=O)N1CCN(c2ccc(NC(=O)c3ccco3)cc2Cl)CC1,-6.8%,-7.5%,-2.6%
COc1ccc2nc(C)cc(N3CCC(C(N)=O)CC3)c2c1,-5.2%,6.5%,i
O=C(NCC1(N2CCOCC2)CCCC1)c1cnn(-c2ncc3c(n2)-c2ccccc2CC3)c1C1CC1,-14.6%,.,-19.5%
Cc1ccc(C)c(N=Nc2ccc(O)c3ncccc23)c1,.,6.31µM*,.
Cc1ccc(-n2c3nc(=O)[nH]c(=O)c-3cc3cc([N+](=O)[O-])ccc32)cc1C,-10.2%,35.5µM*,-16.9%
CCOc1ccccc1C(=O)N(Cc1ccco1)Cc1ccco1,-4.5%,.,-6.4%
CCN1c2ccccc2-c2nc(SCC(=O)Nc3cccc(C(F)(F)F)c3)ncc2S1(=O)=O,-2.5%,.,-20.9%
O=C(Nc1ccc(N2CCOCC2)cc1)c1cc2c(s1)CCCCC2,-20.0%,11.2µM*,-23.1%
Cc1sc2ncnc(N3CCN(S(=O)(=O)c4ccccc4)CC3)c2c1C,0.9%,11.2µM*,i
COC(=O)c1cnc(N2CCN(c3ccc(OC)cc3)CC2)c2ccccc12,-9.5%[7.34 µM],.,-10.4%[7.34 µM]
CCCCN(CC)Cc1ccc(CNC(=O)Nc2ccc(Cl)cc2)o1,-10.3%,?,i
Cc1cc(/C=C/c2ccnc3ccccc23)ccc1N,-5.9%,.,-26.1%
CC1CCCN(C(=O)CNC(=O)c2sc3ccccc3c2Cl)C1 (stereo not drawn),-20.0%,?,-1.8%
O=C(NNC(=O)c1ccccc1Cl)c1ccccc1Cl,-7.9%[7.34 µM],-10.0%,i[7.34 µM]
Cc1csc(SCC(=O)c2cc(C)n(Cc3cccs3)c2C)n1,?,10µM*,-29.6%
CC(C)COc1cccc(C(=O)Nc2ccc(N3CCOCC3)cc2N2CCOCC2)c1,-10.2%,7.94µM*,-12.8%
CCN1CCN(c2ccc(NC(=O)c3ccc4c(c3)OCO4)cc2)CC1,-3.9%,15.8%,-18.8%
COc1cccc(CNC(=O)c2c(OC)cc(=O)n3c2CCN(C(=O)c2ccc(C)nc2)CC3)c1,0.0%,.,i
SMILES,Vaccinia Venus,HCV inh,Vaccinia mCherry
Cc1nc2ncccn2c1-c1csc(Nc2ccc(N(C)C)cc2)n1,?,-22.0%,?
COC(=O)CC1C(C)(C)C(OC(C)=O)C2CC3C4CC(=O)OC(c5ccoc5)[C@]4(C)CCC3[C@@]1(C)C2=O (stereo partly drawn),-17.9%,.,i
CCC(=O)N1CCN(c2ccc(NC(=O)c3cc4ccccc4o3)cc2Cl)CC1,11.2µM*,11.2µM*,?
CCc1cc2c(=O)c(-c3nc4ccccc4[nH]3)coc2c(CN2CCCCC2C)c1O (stereo not drawn),-2.8%[7.34 µM],?,-15.5%[7.34 µM]
CS(=O)(=O)N1CCN(c2ccc(NC(=S)NC(=O)c3ccc4c(c3)OCO4)cc2)CC1,4.5%,10µM*,20.8%
COc1ccc(S(=O)(=O)Nc2c(C)nn(C)c2C)cc1Br,.,-26.3%,.
CC(C)NC(=O)COC(=O)c1ccccc1OCC(=O)Nc1ccc(Br)cc1,-6.8%,.,-11.9%
CCCc1c(C(=O)N/N=C(\C)c2ccc(O)cc2)nnn1-c1nonc1N,.,-4.0%,.
CCN1CCN(CCCNC(=O)c2ccc3c(c2)N(Cc2ccc(C)cc2)CCS3)CC1,.,11.2µM*,.
CCc1ccc(NCc2cc3ccc(OC)cc3n(CC(=O)Nc3ccc(C)c(Cl)c3)c2=O)cc1,21.8%,.,6.9%
CCOC(=O)N1CCN(S(=O)(=O)c2ccc(C(=O)NNc3nc4c(C)cccc4s3)cc2)CC1,-19.7%,?,-10.5%
O=C1CC(c2ccccc2)Cc2[nH]c(=O)c(C(=O)O)cc21 (stereo not drawn),-4.0%,.,34.5%
Cc1ccc([N+](=O)[O-])cc1N/C=C/C(=O)c1ccco1,-20.1%,6.31µM*,-28.5%
Cc1nc(N2CCCC2)c2c(C(=O)Nc3ccc(Br)cc3F)c(C)oc2n1,-14.0%,.,-22.3%
CC(C)c1ccc(NC(=O)N2CCOCC2)cc1,.,6.2%,.
CCCCC(=O)Nc1cc(-c2cn3cccnc3n2)ccc1C,-5.7%,.,-8.1%
CCCNC(=O)C1CC(c2cccc(F)c2)=NO1 (stereo not drawn),-14.9%,12.5%,-11.2%
C=CS(=O)(=O)N(Cc1ccc(Cl)c(Cl)c1)C[C@@H](O)CO,0.0501µM*,14.1µM*,0.282µM*
NS(=O)(=O)Oc1ccccc1,-1.4%,0.0%,i
CN1CCN(C(c2cccc(C(F)(F)F)c2)c2nnnn2C(C)(C)C)CC1 (stereo not drawn),-8.8%,-22.0%,-19.8%
CCCCn1cc(C(=O)c2cc(Br)ccc2O)cc(C#N)c1=O,?,11.2µM*,.
COC(=O)[C@]1(CC(C)C)N[C@H](c2ccc(SC3CCCCC3)c(OC)c2)[C@@H]2C(=O)N(C)C(=O)[C@@H]21,-25.8%,?,?
CCNC(=O)c1ccccc1-c1nc(-c2ccccc2OC)no1,.,-10.2%,.
Cc1ccc(Nc2nc(NCc3ccco3)nc3nccnc23)cc1C,-10.7%,.,-14.8%
S=C1SCN(Cc2ccco2)CN1Cc1ccco1,-20.3%,14.1µM*,?
SMILES,Vaccinia Venus,HCV inh,Vaccinia mCherry
Oc1c(C(Nc2cccnc2)c2ccc(C(F)(F)F)cc2)ccc2cccnc12 (stereo not drawn),?,.,8.91µM*
CC1CCCCN1C(=O)CSc1nnc(-c2cccc(Cl)c2)o1 (stereo not drawn),-18.3%,.,-22.5%
CCc1ccc2nc(N3CCN(C(=O)c4ccccc4)CC3)sc2c1,-24.4%,.,-14.3%
CCOC(=O)c1c(NC(=O)CSc2c[nH]c3ccccc23)sc2c1CCCC2,-24.7%,11.2µM*,?
CN(Cc1ccccc1)Cc1nc2c(c(=O)n(C)c(=O)n2C)n1CCc1ccccc1,-12.5%,35.5µM*,-10.6%
CCS(=O)(=O)N1CCC(C(=O)Nc2cccc(C(C)=O)c2)CC1,4.5%,1.4%,-6.1%
Cc1nccc2c1[nH]c1ccccc12,-18.4%,?,-10.6%
COc1ccc(-c2oc3ccc(N4CCOCC4)cc3c2C#CCO)cc1,?,?,5.62µM*
O=C(NCCCN1CCOCC1)c1ccc(Sc2cccc(Cl)c2)c([N+](=O)[O-])c1,-18.1%,11.2µM*,?
O=C(C[n+]1cccc2ccccc21)c1ccc([N+](=O)[O-])cc1,1.7%,11.2µM*,-15.0%
